Test results taken from PubChem BioAssay (NCATS).
“And” between values parts separate entries of the source, which are not always exact repeats. Equal values may be shown once. Results filed as inconclusive are left out. Some compounds were tested as several samples or in several runs, with calls that do not always agree. The source made the active and inactive calls. The call rests on the fitted dose curve; in most records, active means well fitted curve in the direction sought with a large enough effect; inconclusive means small, poorly fitted or top-dose-only effect, or another doubt; inactive means no such curve, though single readings can be large; an effect the other way counts as inactive or inconclusive.

Assays:
[1] = Cellular Toxicity (caspase-3) H-4-II-E (AID 663);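 further: cells exposed to compound for 16 hr before readout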
Method in brief: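 Apoptosis induction is scored as increased luminescence from caspase 3/7 substrate cleavage in rat hepatoma H-4-II-E cells exposed to compound for 16 hr. Activity is scaled between DMSO and 100 uM tamoxifen.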

[2] = Cellular Toxicity (caspase-3) Hek293 (AID 664);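 further: cells exposed to compound for 16 h at 37 °C before readout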
Method in brief: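 HEK293 cells were exposed to compounds in complete medium for 16 hr at 37 °C, then caspase-3/7 activity was read by Caspase-Glo 3/7 luminescence after 20 min at room temperature. Data normalized to DMSO and 100 uM tamoxifen; AC50 from Hill fits.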

[3] = Cellular Toxicity (caspase-3) N2a (AID 665);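 further: compound exposure lasted 16 h at 37 °C before readout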
Method in brief: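 Mouse N2a neuroblastoma cells (1500/well) were treated with compounds for 16 h at 37 °C, then caspase-3/7 activity was read by Caspase-Glo luminescence after 1 h at room temperature. Data were normalized to DMSO and 10 uM staurosporine; AC50 from Hill fits.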

[4] = Cellular Toxicity (caspase-3) NIH 3T3 (AID 666);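 further: caspase signal read after 16 h compound exposure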
Method in brief: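 Mouse NIH 3T3 fibroblasts (1000 cells/well) were treated with compound for 16 hr at 37°C in complete medium; caspase-3/7 activity was read by Caspase-Glo luminescence. Normalized to DMSO and 100 uM tamoxifen; AC50 from Hill fits.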

[5] = Cellular Toxicity (caspase-3) Renal Proximal Tubule (AID 667);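 further: cells exposed to compound for 16 hours at 37 °C before detection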
Method in brief: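 Caspase 3/7 activation measured by luminescent aminoluciferin release in primary rat proximal tubule cells after 16 hr compound exposure at 37 °C. AC50 from Hill-fitted concentration-response, scaled between DMSO and 10 uM staurosporine.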

[6] = target: Cytochrome P450 2C9 (Homo sapiens) (UniProt P11712); assay: qHTS Assay for Inhibitors and Substrates of Cytochrome P450 2C9 (AID 883); further: nearly all actives have a fitted effect of over 60% in size; further: potency means the concentration at half of the fitted maximal effect
Cytochrome P450 2C9 (Homo sapiens), sequence (P11712 whole entry, looked up): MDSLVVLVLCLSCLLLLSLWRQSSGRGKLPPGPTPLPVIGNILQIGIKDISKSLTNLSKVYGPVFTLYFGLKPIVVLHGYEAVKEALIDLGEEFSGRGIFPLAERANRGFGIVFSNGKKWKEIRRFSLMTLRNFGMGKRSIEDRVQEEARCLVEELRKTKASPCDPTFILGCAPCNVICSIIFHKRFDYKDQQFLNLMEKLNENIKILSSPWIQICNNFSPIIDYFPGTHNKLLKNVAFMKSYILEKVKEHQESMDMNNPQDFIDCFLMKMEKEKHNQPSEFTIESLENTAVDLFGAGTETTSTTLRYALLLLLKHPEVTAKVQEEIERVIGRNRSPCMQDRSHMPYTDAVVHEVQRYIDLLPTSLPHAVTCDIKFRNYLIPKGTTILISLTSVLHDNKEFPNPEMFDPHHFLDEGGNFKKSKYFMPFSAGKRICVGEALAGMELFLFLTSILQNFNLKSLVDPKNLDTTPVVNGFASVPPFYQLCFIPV
Method in brief: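 Turnover of Luciferin-H (100uM, KM) by 10nM human CYP2C9 was measured over 60 min at 37C with NADPH regeneration; inhibitors and some substrates reduce luminescence. Data normalized to sulphaphenazole 57uM.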

[7] = target: Cytochrome P450 3A4 (Homo sapiens) (UniProt P08684); assay: qHTS Assay for Activators of Cytochrome P450 3A4 (AID 885); further: nearly all actives have a fitted effect of over 65% in size
Cytochrome P450 3A4 (Homo sapiens), sequence (P08684 whole entry, looked up): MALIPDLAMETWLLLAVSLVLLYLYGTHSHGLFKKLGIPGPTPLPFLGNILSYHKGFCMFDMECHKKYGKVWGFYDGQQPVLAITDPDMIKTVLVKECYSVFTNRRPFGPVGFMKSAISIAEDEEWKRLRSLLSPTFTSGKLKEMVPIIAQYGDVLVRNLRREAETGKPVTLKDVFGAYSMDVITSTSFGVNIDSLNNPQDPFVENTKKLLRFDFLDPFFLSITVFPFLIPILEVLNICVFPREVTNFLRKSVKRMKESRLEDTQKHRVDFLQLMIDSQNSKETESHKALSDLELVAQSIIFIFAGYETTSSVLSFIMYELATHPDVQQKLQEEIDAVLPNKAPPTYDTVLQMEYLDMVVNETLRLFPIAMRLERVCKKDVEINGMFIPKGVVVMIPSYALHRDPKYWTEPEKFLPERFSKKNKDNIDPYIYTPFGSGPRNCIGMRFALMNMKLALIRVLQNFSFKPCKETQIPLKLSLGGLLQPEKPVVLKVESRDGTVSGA
Method in brief: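 Steps: enzyme/substrate mix dispensed; compound added, 10 min RT; NADPH regeneration solution added, 60 min RT; luciferin detection buffer stops reaction; 20 min later luminescence measured.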

[8] = target: Cytochrome P450 2D6 (Homo sapiens) (UniProt P10635); assay: qHTS Assay for Inhibitors and Substrates of Cytochrome P450 2D6 (AID 891); further: nearly all actives have a fitted effect of over 60% in size; further: potency means the concentration at half of the fitted maximal effect
Cytochrome P450 2D6 (Homo sapiens), sequence (P10635 whole entry, looked up): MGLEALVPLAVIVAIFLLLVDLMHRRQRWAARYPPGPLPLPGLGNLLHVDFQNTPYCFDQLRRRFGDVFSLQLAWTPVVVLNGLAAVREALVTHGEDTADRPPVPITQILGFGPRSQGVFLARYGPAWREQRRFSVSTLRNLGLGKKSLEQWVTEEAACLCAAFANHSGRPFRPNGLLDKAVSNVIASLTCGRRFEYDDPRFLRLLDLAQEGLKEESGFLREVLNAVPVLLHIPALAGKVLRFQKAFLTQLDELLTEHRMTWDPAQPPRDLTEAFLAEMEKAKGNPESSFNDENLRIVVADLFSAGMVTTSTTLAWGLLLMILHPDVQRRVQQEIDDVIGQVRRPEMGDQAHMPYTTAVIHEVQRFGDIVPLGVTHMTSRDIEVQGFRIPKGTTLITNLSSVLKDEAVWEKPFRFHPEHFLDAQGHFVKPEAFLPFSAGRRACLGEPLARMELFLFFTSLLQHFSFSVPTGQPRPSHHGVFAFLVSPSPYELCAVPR
Method in brief: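 Human CYP2D6 (5 nM) with 30 uM Luciferin-ME EGE (at Km) in 100 mM KPO4, compound preincubated 10 min, then NADPH regeneration system for 60 min at room temperature. Luciferin read by luminescence; normalized to 1.43 uM quinidine.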

[9] = target: Cytochrome P450 3A4 (Homo sapiens) (UniProt P08684); assay: qHTS Assay for Inhibitors and Substrates of Cytochrome P450 3A4 (AID 884); further: nearly all actives have a fitted effect of over 50% in size; further: potency means the concentration at half of the fitted maximal effect
Method in brief: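 20 nM human CYP3A4 with 25 uM Luciferin-PPXE (at KM) in 200 mM KPO4, preincubated 10 min with compound; NADPH regeneration started a 60 min RT reaction. Luciferin detected by luminescence, normalized to 57 uM ketoconazole as full inhibition.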

[10] = target: Guanine nucleotide-binding protein G(i) subunit alpha-1 (Homo sapiens) (UniProt P63096); assay: qHTS Assay for Inhibitors of RGS12 GoLoco Motif Activity (Green Fluorophore) (AID 879);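 further: negative values mean loss of peptide binding seen as reduced polarization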
Guanine nucleotide-binding protein G(i) subunit alpha-1 (Homo sapiens), sequence (P63096 whole entry, looked up): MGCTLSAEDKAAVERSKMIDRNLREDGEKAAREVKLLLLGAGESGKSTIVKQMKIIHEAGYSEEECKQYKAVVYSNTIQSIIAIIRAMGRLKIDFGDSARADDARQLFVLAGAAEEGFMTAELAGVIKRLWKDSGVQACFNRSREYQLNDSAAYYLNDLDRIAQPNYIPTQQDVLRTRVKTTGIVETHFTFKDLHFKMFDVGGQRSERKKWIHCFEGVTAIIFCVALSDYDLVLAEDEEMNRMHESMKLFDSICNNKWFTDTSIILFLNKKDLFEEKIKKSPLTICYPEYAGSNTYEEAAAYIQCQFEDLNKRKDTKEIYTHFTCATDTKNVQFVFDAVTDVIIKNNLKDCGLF
Method in brief: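 Fluorescence polarization assay: 50 nM Gαi1 with 10 nM FITC-labeled RGS12 GoLoco peptide in 10 mM Tris pH 7.5, 150 mM NaCl, 0.1 mM GDP, 0.05% NP40, 10 min at room temperature with compound.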

Measured: Potency

NC(=O)c1ccccc1
not listed: [9] | [10]
inactive: all other assays above

CC(=O)C(C)=O
not listed: [7] | [10]
inactive: all other assays above

Oc1ccc(Cn2cc[nH]c2=S)cc1
inactive: [10] | [6] | [7]

CCCCCCCCCCC/C=C\C(C)(C)/C=C\CCCC(=O)O
inactive: [10] | [9]

O=S(=O)(c1cccc2c(Cl)cccc12)N1CCCNCC1
active: [9] 5.01 µM and 3.98 µM
inactive: [10] | [6] | [7]

NC/C=C\C(=O)O
inactive: [10] | [6] | [9] | [8]

CCn1c(=O)[nH]c2cc(Cl)c(Cl)cc21
inactive: [10] | [6] | [7] | [8]

Cc1nc(N=Nc2cc(S(=O)(=O)O)c3cc([N+](=O)[O-])cc(S(=O)(=O)O)c3c2)c(COP(=O)(O)O)c(C=O)c1O
inactive: [10] | [6] | [9] | [7] | [8]

O=c1onc2cnc3ccccc3n12
active: [9] 10 µM
inactive: [10] | [6] | [7] | [8]

NCCS(=O)O
inactive: [10] | [6] | [8]

NCCCCN
inactive: [10] | [9]

N[C@H](C(=O)O)c1cc(O)cc(O)c1
inactive: [10] | [6] | [7] | [8]

CC[C@H](NC(=O)c1c(C)c(-c2ccccc2)nc2ccccc12)c1ccccc1
inactive: [10] | [8]
active: [6] 12.6 µM

O=C(O)c1ccccc1Nc1cccc(OCc2ccc3ccccc3n2)c1
inactive: [10] | [7]
active: [6] 31.6 µM
inactive and 7.94 µM (active): [8]
